MRP-1 activ = activators of MRP-1. H69AR cells + doxorubicin, viability rescue, CellTiter-Glo. viability increase, % at 10 µM. 140,000 compounds, 0.61% hits. AID 799;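 active means viability gain under doxorubicin at or above a set limit, the compound median plus 3 SD, cut at about 4.7% in these data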;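 further: MRP-1 overexpressing cells given doxorubicin 25 µM after compound pretreatment; 18-22 h compound pretreatment then 72 h with doxorubicin before readout; 0% = doxorubicin-only wells and 100% = vehicle-treated cells without doxorubicin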
CYP2C9 inhib = blocks human cytochrome P450 2C9; AID 777; CYP2C9 Supersomes, luciferin-H conversion, luminescence; inhibition, % at 5 µM; P11712; 96,000 compounds, 20% hits;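 active means blocking of liver enzyme CYP2C9 beyond about 50% at 5 µM, limit read from the data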
Target sequence (P11712 whole entry, looked up): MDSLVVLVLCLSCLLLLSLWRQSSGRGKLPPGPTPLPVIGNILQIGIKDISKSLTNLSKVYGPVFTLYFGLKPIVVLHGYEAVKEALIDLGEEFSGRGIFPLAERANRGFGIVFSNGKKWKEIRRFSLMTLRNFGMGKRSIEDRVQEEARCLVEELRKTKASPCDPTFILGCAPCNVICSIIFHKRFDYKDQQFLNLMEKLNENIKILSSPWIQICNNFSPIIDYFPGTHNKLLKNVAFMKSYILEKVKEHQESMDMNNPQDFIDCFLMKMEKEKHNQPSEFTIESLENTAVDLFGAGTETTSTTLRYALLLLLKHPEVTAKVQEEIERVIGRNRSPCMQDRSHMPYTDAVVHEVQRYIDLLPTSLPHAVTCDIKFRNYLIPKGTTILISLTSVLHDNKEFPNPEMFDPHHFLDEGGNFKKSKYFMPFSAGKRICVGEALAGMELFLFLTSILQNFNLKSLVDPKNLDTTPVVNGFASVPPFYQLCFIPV
CYP2C19 inh = inhibitors of human CYP2C19 | AID 778 | 96,000 compounds, 21% hits | inhibition, % at 5 µM | CYP2C19 Supersomes, luciferin-H EGE luminescence, 30 min;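 active means CYP2C19 inhibition above a set limit at 5 µM in the primary screen, cut at about 50% in these data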;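 further: plate controls were negative control wells for no effect and 2.5 mM tranylcypromine positive control for full effect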
CYP2C9 act = activators of human CYP2C9. P11712. recombinant CYP2C9, luciferin-H conversion, luminescence; active compounds read high; factor 1 = untreated enzyme, 0 = blocked. activation factor at 5 µM. 96,000 compounds, 1.4% hits. AID 1024;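 active means activation factor of 2 or more for CYP2C9 at a 5 µM dose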;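 further: 0 = sulfaphenazole-blocked wells and 1 = vehicle-only wells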
MRP resist rev = reverses drug resistance mediated by MRP | H69AR cells + 2 uM doxorubicin, CellTiter-Glo, 72 h | differential viability (reversal), % at 10 µM | 85,000 compounds, 0.04% hits | AID 602;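 active means viability drop by adding the cancer drug above about 55%, with treated viability meeting a 40% cutoff, limit read from the data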;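 further: viability without doxorubicin minus viability with 2 µM doxorubicin for each compound; larger differential means the compound sensitizes cells more to doxorubicin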
CYP2C19 act = increases human CYP2C19 enzyme activity. 96,000 tested, under 10 active. activation factor at 5 µM. P33261. recombinant CYP2C19, luciferin-H EGE luminescence; active compounds read high; 0 = fully inhibited enzyme, 1 = untreated enzyme. AID 1025;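 active means activation factor of at least 2 at 5 µM in the primary screen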;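 further: 0 = wells with 2.5 mM tranylcypromine and 1 = vehicle-only wells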
* hit, by the source's call; / = no result shown. An excerpt weighted towards active compounds, which were near 21% of everything screened.

SMILES	MRP-1 activ	CYP2C9 inhib	CYP2C19 inh	CYP2C9 act	MRP resist rev	CYP2C19 act
CCC(=O)Nc1ccc2c(c1)nc(CN1CCN(C(C)=O)CC1)n2C	1	-9	3	1.1	-2	1
COc1ccccc1N1CCN(C(=O)c2nn(-c3ccccc3OC)c(=O)c3ccccc23)CC1	-3	58*	49	0.4	-2	0.5
CCC(C)NC(=O)CCSCCC(=O)NC(C)CC (stereo not given)	-1	/	/	/	/	/
O=C(NCCOc1ccccc1F)c1cc(F)c(F)cc1Cl	-1	/	/	/	/	/
CCc1c(C)sc(NC(=O)c2cc(CC(C)C)on2)c1C#N	8.0*	2	-3	1	-20	1
COc1cccc(C(=O)N2CCN(S(=O)(=O)Cc3ccccc3)CC2)c1OC	-1	/	/	/	-3	/
CC(C)(C)c1ccc(Cn2nnc3c(=O)[nH]c(C4CCN(C(=O)Cc5cccs5)CC4)nc32)cc1	-2	99*	91*	0	1	0.1
CCSc1nnc(NC(=O)c2cccc(OCc3c(C)noc3C)c2)s1	-4	86*	88*	0.1	4	0.1
O=C(COC(=O)c1ccccc1NC(=O)c1ccco1)NCCC1=CCCCC1	-3	84*	48	0.2	12	0.5
CCn1cc(C2=NOC(C(=O)Nc3cc(C)nn3-c3ccccc3)C2)c(C)n1 (stereo not given)	-1	-8	-12	1.1	5	1.1
c1ccc(Cn2nnc3c(N4CCCCCC4)ncnc32)cc1	-1	71*	36	0.3	-17	0.6
COc1ccc(N2CCN(c3oc(-c4ccccc4OC)nc3C#N)CC2)cc1	-2	1	19	1	4	0.8
CN(C)CCNC(=O)C(=O)NCC1OCCCN1S(=O)(=O)c1cccs1 (stereo not given)	0	/	/	/	/	/
CCCCn1c(SCc2ccc(Cl)cc2)nc2c1c(=O)[nH]c(=O)n2C	0	25	19	0.8	-18	0.8
CC1CCCCN1C(=O)CSc1nc2cc3c(cc2c(=O)n1Cc1ccc2c(c1)OCO2)OCO3 (stereo not given)	-1	52*	49	0.5	-4	0.5
CCCn1c(SCC(=O)NC(=O)Nc2ccc(C)cc2C)n[nH]c1=O	0	19	19	0.8	-5	0.8
CCC(C)[C@H](NC(=O)Nc1ccc(C(C)=O)cc1)C(=O)OC (stereo not given in full)	0	-7	4	1.1	-1	1
CCOc1ccccc1OCCCC(=O)N1CCN(S(=O)(=O)c2ccc(C)cc2)CC1	-1	46	86*	0.5	-13	0.1
COc1ccccc1NC(=O)C(=N\O)/C(C)=N/O	0	/	/	/	/	/
CCOC(=O)c1cnn(-c2cccc(Cl)c2)c1N	2	42	62*	0.6	12	0.4
O=S(=O)(Nc1nnc(-c2ccccc2)s1)c1ccc(Cl)cc1	-1	99*	83*	0	3	0.2
Cc1cc(Cl)ccc1Oc1nc(-c2ccccc2)ncc1S(C)(=O)=O	-6	7	4	0.9	/	1
Cc1ccc(O)c(C2=NOC(O)(C(F)(F)F)C2)c1 (stereo not given)	-4	17	68*	0.8	11	0.3
Cc1cccc(C)c1NC(=O)CSc1nnc(Cn2nnc(-c3ccccc3)n2)n1-c1ccccc1	0	92*	74*	0.1	/	0.3
C=CCn1c(SCc2c(C)noc2C)nc2sc(C)c(C)c2c1=O	-5	56*	20	0.4	-43	0.8
SMILES	MRP-1 activ	CYP2C9 inhib	CYP2C19 inh	CYP2C9 act	MRP resist rev	CYP2C19 act
Cc1ccc(S(=O)(=O)Cc2ccc(C(=O)O)o2)cc1	-4	37	-3	0.6	5	1
CCOc1ccc(-c2c(=O)n(OCc3ccc([N+](=O)[O-])cc3)c3ccccc3[n+]2[O-])cc1	0	/	/	/	/	/
COc1cccc(C(=O)NC2CCN(C(=O)N3CCCCC3)CC2)c1	-1	6	7	0.9	18	0.9
COC(=O)c1cccc(S(=O)(=O)N2CCN(c3nc4ccccc4s3)CC2)c1	-1	26	24	0.7	-5	0.8
Cc1cc(Oc2ccccc2)nc(SCC(=O)Nc2ccccc2)n1	1	16	29	0.8	4	0.7
COc1ccccc1NC(=O)c1ccccc1NS(=O)(=O)N1CCCC1	0	-12	30	1.1	17	0.7
NC(=O)c1ncc(C(F)(F)F)cc1Oc1ccc(C(F)(F)F)cc1	0	19	75*	0.8	9	0.2
O=C1c2ccccc2C(=O)N1CC(O)CNc1ccc(Br)cc1 (stereo not given)	2	/	/	/	/	/
CCCC(=O)NC(=S)Nc1ccc(NC(=O)C(C)C)c(OC)c1	-2	/	/	/	/	/
CC1(C)CC2CC(C)(CN2C(=O)C23CCC(C)(C(=O)O2)C3(C)C)C1 (stereo not given)	-1	18	28	0.8	-7	0.7
Cn1cc(SCC(=O)N2CCCc3ccccc32)c2ccccc21	-3	18	98*	0.8	6	0
COc1cccc(-n2nnnc2SCC(=O)N2CCCc3ccccc32)c1	0	19	52*	0.8	-1	0.5
Cc1cc(C(F)F)n2nc(C(=O)Nc3sc4c(c3C#N)CCC4)nc2n1	-2	/	/	/	/	/
Cc1ccccc1OCCN1C(=O)NC2(CCc3ccccc32)C1=O (stereo not given)	-1	-95	35	2*	1	0.7
CCCCOc1cccc(C(=O)NNC(=S)NC2CCCCC2)c1	-4	/	/	/	/	/
COc1ccc(-c2cc3ccccc3n2CC(O)CN2CCOCC2)cc1 (stereo not given)	-3	63*	95*	0.4	2	0
Cc1cc(NC(=O)c2cc(-c3ccccc3C)nc3ccccc23)no1	-1	/	/	/	/	/
Cc1ccc(N(CC(=O)Nc2ccc3c(c2)OCCO3)S(=O)(=O)c2c(C)noc2C)cc1	-1	24	-4	0.8	16	1
CCCCN1CC(O)=C(c2nc3ccccc3[nH]2)C1=N	-4	52*	71*	0.5	-9	0.3
CCc1cc(C(=O)COc2ccccc2F)c(O)cc1O	-1	60*	96*	0.4	7	0
Cc1ccc(CSc2nnc(-c3ccco3)n2N)cc1	-2	-19	8	1.2	3	0.9
O=C(OCn1nnc2ccccc2c1=O)C1CCCCC1	0	53*	72*	0.5	-15	0.3
CCOC(=O)c1cnc(SC)nc1Oc1cccc(NC(=O)c2ccc(Cl)cc2)c1	2	42	5	0.6	/	0.9
Cc1ccc(-c2nnc(CSc3nnc(COc4ccccc4)n3-c3ccccc3)o2)cc1	-1	98*	92*	0	-5	0.1
CC(NC(=O)Cc1cccs1)C(c1cccs1)N1CCOCC1 (stereo not given)	0	/	/	/	17	/
COC(=O)c1c(C)oc2ccc(NS(=O)(=O)c3cc(OC)ccc3OC)cc12	-1	15	4	0.8	28	1

Screening data deposited in PubChem by several laboratories.
